# Compounds with a hit are over-represented: about 8% of the library has one in this group of screens.
# Lassa entry inh: blocks Lassa virus binding to or entry into cells. Lassa virus pseudotype entry inhibition, cell reporter. Potency, µM (doses to about 37.9 µM), for the others: at the top dose activity change, negative = inhibition, most hits filed as inhibitors. hit rate 1.2% among 300,000. AID 540256; calls by dose curve; tested in HEK293 cells; also: potency is read from the fitted curve at half-maximal effect; % is scaled to controls: 0 for no effect and ±100 for the full control effect; nearly all actives have a fitted effect of over 50% in size
# HCMV inh: human cytomegalovirus inhibition; HFF cells, HCMV-luciferase reporter, 72 h; hits give low values; activity change, negative = inhibition, % at 57.5 µM; hit rate 4.5% among 410,000; in the data active = activity change below about -60%; inconclusive = no clear call, values can overlap the other calls; inactive = above about -39%; also: % is scaled to controls: 0 for no effect and ±100 for the full control effect
#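 Steps: HFFs plated, 16 h 37C; compounds added; HCMV-luciferase added to MOI 1 PFU/cell; 72 h 37C; OneGlo reagent, 5 min room temperature; luminescence read, normalized to controls.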
# FMDV antiviral: blocks foot and mouth disease virus. FMDV antiviral cell-based qHTS. Potency, µM (highest dose often 57.9 µM), for inactives: at the highest dose activity change, negative = inhibition, actives largely listed as inhibitors. hit rate 1.2% among 410,000. AID 1159524; calls by dose curve; tested in HEK293T cells; also: read-out not given here; potency is read from the fitted curve at half-maximal effect; % is scaled to controls: 0 for no effect and ±100 for the full control effect; nearly all actives have a fitted effect of over 45% in size
# HCV inhibitor: inhibitors of hepatitis C virus infection. Huh7.5.1 HCVcc-Cre infection, luciferase reporter, 44 h. Potency, µM (doses to about 41.8 µM), for the others: at the top dose activity change, negative = inhibition, usual class: inhibitors. hit rate 3.4% among 340,000; active = well fitted inhibition curve with a large enough effect; inconclusive = small, poorly fitted or top-dose-only effect, or another doubt; inactive = no such curve, though single readings can be large or run the other way; also: potency is read from the fitted curve at half-maximal effect; % is scaled to controls: 0 for no effect and ±100 for the full control effect
#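 HCVcc-Cre virus at an moi near 0.5 was added right after compound to cells cultured 4 h from seeding (1,000 cells/well). Luciferase activity was determined 44 h later, 15 min after substrate addition at RT.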
# Marburg entry inh: inhibitors of Marburg virus binding or cell entry. hit rate 1.8% among 300,000. Marburg virus pseudotyped entry inhibition, cell reporter. AID 540276. Potency, µM (titrated, usually from 37.8 µM), for inactives: top-dose activity change, negative = inhibition, actives largely listed as inhibitors; calls by dose curve; tested in HEK293 cells; also: potency is read from the fitted curve at half-maximal effect; % is scaled to controls: 0 for no effect and ±100 for the full control effect
# SARS PLP yeast: blocks SARS-CoV papain-like protease in a yeast assay; S. cerevisiae expressing SARS-CoV PLpro, growth rescue; hit rate 0.19% among 330,000; Potency, µM (titrated, usually from 32.9 µM), without a hit: at the top dose activity, positive = growth rescue, usual class: activators; calls by dose curve; also: potency is read from the fitted curve at half-maximal effect; 0% is about no effect; nearly all actives have a fitted effect of over 55% in size
# * hit, by the source's call; ? = inconclusive; / = not tested or not shown; [ ] = dose if it differs, or a comment.
SMILES,Lassa entry inh,HCMV inh,FMDV antiviral,HCV inhibitor,Marburg entry inh,SARS PLP yeast
CCCN(CCC)C(=O)CSc1nnc2cc(C)c3ccccc3n12,13.0%[46.1 µM],0.2,-11.4%,/,-23.7%[46.1 µM],/
COc1ccc(NC(=O)Cn2cc(C(=O)c3ccccc3OC)c(=O)c3ccc(C)nc32)cc1OC,26.8%[46.1 µM],11.7,?,/,/,/
COc1ccc(C(CNC(=O)Cc2cc(OC)c(OC)c(OC)c2)N2CCCC2)cc1 (centres undefined),?,42.3,14.9%,-2.5%,-7.0%,-2.7%
CCc1ccc(CCC(=O)Nc2ncc(Cc3ccccc3Cl)s2)o1,?,-60.8*,-21.4%,?,?,-6.1%
NC(Cc1cc(O)c(O)cc1O)C(=O)O (centres undefined),?,/,/,2.8%,3.97µM*,0.6%
COc1ccc(NC(=O)Nc2nnc(SCC(=O)Nc3cccc(C)c3C)s2)cc1,?,-7.2,20.9%,/,/,/
C=CCn1c(C)cc(C(=O)COC(=O)[C@@H](NC(=O)c2ccccc2Cl)C(C)C)c1C,?,-20.7,?,25.6%,?,-17.9%
Cc1ccc(Cl)cc1N1CCN(C(=O)c2cccn2-c2nnc(N3CCCCC3)s2)CC1,?,0.0,-18.4%,/,/,/
CCc1ccccc1NC(=O)C1CCN(C2=NS(=O)(=O)C(c3ccc(C)c(C)c3)=C2C)CC1,-2.6%[46.1 µM],-24.4,-22.9%,/,/,/
O=C(Nc1ncc(Cc2ccccc2Cl)s1)c1ccc([N+](=O)[O-])cc1,-11.7%,-18.4,?,?,-5.9%,4.9%
CN1c2ccccc2-c2nc(SCC(=O)Nc3ccccc3)ncc2S1(=O)=O,-14.4%[46.1 µM],-4.1,-29.8%,/,/,/
COCCNc1nc(NCc2ccccc2)nc2ccsc12,/,-60.7*,?,/,/,/
COCCn1c(-c2ccccc2)c(C)n2c3c(=O)n(C)c(=O)n(C)c3nc12,-26.8%[46.1 µM],-33.5,3.16µM*,/,?,/
CC1(C)CC(=O)C(C=NCCN2CCN(CCc3ccccc3)CC2)=C(O)C1,-8.6%,30.8,-16.2%,11.2µM*,?,12.6%
CCC(=O)NC(=S)Nc1ccc(S(=O)(=O)NC(C)C)cc1,-25.1%,-109.9*,40.7%,5.2%,-3.8%,7.2%
COc1ccc(OC)c(CNC(=O)CSc2c3c(nc4cc(Cl)ccc24)CCCC3)c1,-5.2%[46.1 µM],-60.4*,?,/,?,/
CC(=O)c1cn(Cc2ccccc2F)c2ccccc12,/,-79.2*,?,?,/,2.7%
O=C1c2ccc(O)c(O)c2C(=O)c2c(O)ccc(O)c21,/,/,22.4µM*,/,/,/
Cc1ccc(NC(=O)Cn2c(=O)c(C)nc3ccccc32)cc1,9.4%,-28.5,-6.8%,2.2%,?,0.4%
CC(=O)Oc1ccc(OC(C)=O)c(SCCCCCCl)c1,?,-72.4*,?,11.2µM*,?,-5.6%
Cc1ccc(NC(=O)CN2CCN(CCN=CC3=C(O)CC(C)(C)CC3=O)CC2)cc1,14.4%,15.0,-5.0%,22.0%,9.7%[46.1 µM],-7.1%
Cc1nc(N2CCN(Cc3ccccc3)CC2)nc2c1C(=O)CCC2,-16.2%,-97.0*,25.1µM*,?,?,3.4%
O=S(=O)(/C(=C/c1ccc(C(F)(F)F)cc1)c1nc2ccccc2[nH]1)c1ccccc1,?,-103.7*,?,11.2µM*,11.2µM*,-27.1%
COC(=O)C(Cc1ccc(N(CCCl)CCCl)cc1)N=Cc1ccccc1O (centres undefined),?,-103.5*,?,?,?,2.0%
Cc1ccccc1-c1cncnc1N1CCNCC1,/,/,-11.0%,/,/,/
SMILES,Lassa entry inh,HCMV inh,FMDV antiviral,HCV inhibitor,Marburg entry inh,SARS PLP yeast
Cc1cc(C(=O)OCC(=O)NCc2ccco2)c(C)n1-c1ccc(F)cc1,10µM*,?,?,?,?,-15.3%
COc1cc(/C=N/Nc2snc(SC)c2C#N)cc(OC)c1OC,1.26µM*,-86.4*,?,?,1.58µM*,5.5%
CC(C)(C)C(=O)Cn1ncc(N2CCCC2)c(Br)c1=O,0.4%,67.4,25.0%,-4.1%,?,6.6%
COc1ccc(C(=O)/C(C#N)=N/Nc2ccccc2[N+](=O)[O-])cc1,?,-10.4,-16.8%,4.5%,?,18.5%
Cc1ccc(Cc2nc3ccccc3nc2SCC(=O)N2CCCc3ccccc32)cc1,-3.6%[46.1 µM],79.8,-19.7%,/,/,/
Cc1oc2c(C)c3oc(=O)c(CC(=O)N4CCCCC4)c(C)c3cc2c1C,13.0%[46.1 µM],-34.7,11.4%,/,13.8%[46.1 µM],/
COc1ccc(C(=O)Nc2ccccc2C(=O)N/N=C/c2ccncc2)cc1OC,?,66.1,14.1µM*,0.0%,?,-6.5%
CCOc1cc(-c2cc(-c3ccc(C)cc3)nc(N)c2C#N)ccc1O,?,12.6,?,25.1µM*,?,-1.9%
Cc1ccc(CS(=O)(=O)c2ncc(Cl)c(C(=O)Nc3nc4ccc(C)cc4s3)n2)cc1,?,-107.0*,?,/,?,/
COc1c(C)cccc1C(=O)Nc1ccc(Cl)c(-c2nc3cc(C)ccc3o2)c1,?,3.5,2.9%,/,-1.0%[46.1 µM],/
CCOC(=O)c1sc(NC(=O)c2ccc(OC)cc2)nc1C,9.1%[46.1 µM],-23.8,41.5%,?,10.3%[46.1 µM],0.0%
CCc1c(C)c(C#N)c2nc3ccccc3n2c1NC,6.8%[46.1 µM],-25.2,-20.1%,-0.3%,-3.2%[46.1 µM],1.5%
O=C(/C=C/c1ccccc1Cl)c1ccc[nH]1,0.2%,-62.5*,37.6%,?,?,-52.9%
COc1cc([C@@H]2C[C@H]3CN(c4ccccc4)C(=O)[C@]34CCCN24)cc(OC)c1OC,/,?,-9.5%,-27.4%,/,0.5%
O=c1c(Cl)c(Cl)cnn1Cc1ccc(F)cc1,20.6µM*,-99.0*,39.8µM*,8.91µM*,?,-4.5%
Cc1cc(C)cc(COc2ccc3c(C)c(CC(=O)O)c(=O)oc3c2C)c1,25.8%[46.1 µM],-15.8,-8.8%,15.1%,13.5%[46.1 µM],1.3%
COc1cc(O)c2c(c1)C(=O)c1cc(C)cc(O)c1C2=O,/,/,1.1%,/,/,/
COc1ccc(NC(=O)CSc2c3c(nc4ccccc24)CCC3)c(OC)c1,-14.9%[46.1 µM],18.6,?,-20.1%,2.24µM*,-19.9%
Cc1cc(C)cc(N2C(=O)NC(=O)/C(=C\c3cccn3-c3ccccc3)C2=O)c1,?,-20.3,35.5µM*,?,?,-41.9%
COCc1c(C(=O)NC2CCCCCC2)cnn1-c1nccc(-c2cc(C)sc2C)n1,/,/,49.7%,/,/,/
COc1ccc(OCC(=O)NC2CC(=O)N(c3ccc4c(c3)OCCO4)C2)cc1 (centres undefined),11.2%[46.1 µM],13.4,0.0%,/,/,/
Oc1[nH]c2ccccc2c1N=Nc1nc(Nc2ccccc2)nc(N2CCOCC2)n1,/,-102.7*,?,14.1µM*,/,1.0%
CC(=O)Nc1ccc2c(c1)Cc1c-2cc(Br)c(N)c1Br,19.7%,-22.1,29.9%,11.2µM*,?,/
O=C(NCCc1ccccc1)O[C@H]1CC[C@@]23CCCN2C(=O)CCC[C@H]3[C@H]1Cc1ccccc1,/,-3.4,/,/,/,/
Nc1c(N(CCC2=CCCCC2)C(=O)COc2ccc(F)cc2)c(=O)[nH]c(=O)n1Cc1ccccc1,/,/,-22.0%,12.6µM*,/,17.6%
